Data published in PubChem BioAssay AID1508600 (Functional Genomics Laboratory (NCATS/FGL), 2020).
Out of some 53,000 sequences screened, about 3,700 (7%) were called active.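 Rule for the calls: active = gene knockdowns whose robust z-score for IL-1 alpha signal is at least 2 or at most -2, so actives lie on both sides; inactive = the rest.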 This excerpt belongs to a sample that is enriched for actives.

Assay: Components of the Cytosolic LPS Sensing Pathway: Gene Identification via Genome-wide siRNA Screen;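 note: robust z of the log signal after scaling to non-targeting control siRNA wells of the plate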
Details: RAW264.7 macrophages, IL-1a HTRF, actives lie on both sides, screened at 100 nM (by protocol), cells primed 5 h with Pam3CSK4 first
Summary of the method: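 Three distinct siRNAs per gene were tested singly at 100 nM in RAW264.7 macrophages. Following Pam3CSK4 priming and 24 hour LipidA transfection, IL-1a secretion was read by HTRF.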

z-score, active:
GGCCUACGAGAGGCAAAAATT against Hnf1a -2.05
GGAACUCCAGCUUUUGGUCTT against Sox13 2.51
CGACUAAGGAUGAAAAGCATT against Apbb1ip -3.04
GGACGGAGCUGUAAUUGCATT against Arhgef12 2.16
GGAGAUGUGUUGAGUUUUCTT against Abcg2 4.47
GGUGGAGGUGUGAUGGAUUTT against Slamf1 5.09
GGAAACAAGAUUACAUCAATT against Adamts2 2.04
GGACAGCAGCAACAACAUCTT against Dnase1l3 -2.04
GGUAGAAUACGUGUUCCUGTT against Cacna1f 2.79
GGUUAUAGGAAGGAAUUGCTT against Krt90 2.58
GGAACAGAGAUAUGAAACATT against Olfr738 -2.4
GGUGUCUGCGUGAAGAUCATT against Cacng8 2.81
GGAAAAGCAAGAGGAAAGATT against Ifnb1 2.39
GGAGGUUUUCCACCACUUGTT against Efcc1 -2.04
GGACAUGGAACUGGAUGAATT against Ciita -2.49
GGAAGACCUUCAGAGAGAATT against Ell2 4.25
UAUUGUCACCGUCUUAGGCTT against Olfr1028 -2.84
GGAUAGAAACAUUUCUGUGTT against Olfr1145 2.1
GGUCUUUGCUACCAACCUGTT against Fignl1 -2.15
GGAUCAUCAAGAUAUAGAUTT against Trpm7 2.44
GCAAUGAGUACUAUCAUACTT against Gnal -2.71

z-score, inactive:
GGAAAAGGUGGCCUACACATT against Rhox11 -1.7
GGAGCAGGUAAACAUGUCUTT against Fpr-rs7 -0.218
GGAUGUUCUUGCUCAUGUGTT against Fam149b 0.605
GGAAUCUCGGAGGAAAACUTT against Hyou1 1.99
GGAUUCAUGAAAUAAGUCATT against Zfp426 -0.603
GGAGAAAGCCAAAUUUAACTT against Slc17a6 0.103
GGGUAUGAGUGCAGACUAUTT against Zcchc9 0.803
GCAUCGCUAAGUCCGUCUUTT against Aqp4 -0.1
GGCAGGCAGAAGGCUUUUUTT against Olfr228 1.07
CCUCCUAUUUGCUUCAUUUTT against Cytip -1.32
GGAUUAAACCUUUUAACCGTT against Emilin3 -0.251
GUUAGAUGCCCUCAAGUUCTT against Trappc6a -0.857
GCCUAUAAGGAAUAACAAGTT against Cerkl 1.27
GGAUGUUAACAUUGAGCAATT against Asb11 -0.0828
GCCAGGUGUGGUGACUCAUTT against Tprkb 0.584
CCAAACAACCAGCUAAUAUTT against Mia3 -0.375
CCAGCAUGCAUGAACGAGUTT against Carnmt1 0.508
GGUACAGCUGGUUCUCUUUTT against Olfr1018 1.2
GGUUAAGCAGAAAUUAAGATT against Supt20 -0.551
GGUGCUGCUGAGAUUUUUCTT against Pxt1 0.555
GCCACUAAGAAUCAGACAUTT against Ryr1 -0.382
GGGCAUAUUCACGAUCAAUTT against Fut2 1.43
GUCUGAACUUCUUAGCAUCTT against Uchl4 0.788
GGGCUUCAUCAACUAUCUUTT against Spint1 1.03
GGACAAAAUUAGACCUUUGTT against Arf2 0.47
CCAGUAGCACGUGUUAUUUTT against Rbmy 0.0944
GGUGUACUCUGUUCCCAUGTT against Psmb6 -1.54
GCUAGCCAUGGUUACCCACTT against Slc39a3 -0.818
GGACAAGUCCUUUGCUGUGTT against Zmynd8 -1.35
CGAGAAGGGUCAUAUGAGCTT against Rbp4 -1.84
GGUACGGUAUGGAGAUCGGTT against Atpaf2 0.593
GGUACAAGACUGUCAUGUGTT against Mrpl3 0.356
GGCAGACAGUCUAACAGAUTT against Krt6a 0.283
GCGAGAGAUCCCUCUGAAATT against Pigs -0.284
GGAUUUGCCUACACAUAUGTT against Nqo1 0.362
GGUGUUUGAUAAUGAAGAGTT against Dnah1 -0.214
GCAAUGGACUGACAUGUCATT against Csdc2 -0.339
GGCAUUUAAAACUCAUUGUTT against G6pdx -1.47
GGAGAUUGACCUGGUCAACTT against Cav1 1.44
GCCAAGAUCCCACCAGUUATT against Neurl1b 0.639
GGACAGAUGAAGCUGCAUUTT against S100a4 -0.422
GGCAGGAAUCUAUAUUAAUTT against Slc17a3 0.48
GCAGUUGACCACAGAAAAUTT against BC061237 -1.35
CCUUCUCUUUGCUCUAUGUTT against Olfr1284 -0.647
GGAAGAAAUUCCUAAUGAATT against Igsf11 -1.01
GCUAGGAUUUCAGCAUAUATT against Adra1a 0.29
GCAGAAAUACUGGCGAAUATT against Gm9725 0.607
CCCAAAGAAUUAUGAGUGUTT against Gpr149 -0.678
CCAAUGUUACGAGAAACUUTT against Smug1 1.02
GGAAAAGACAUCAGAUGAATT against Mrpl1 0.233
CCUGAUCCGAUCAUCAGGATT against Cytip 0.133
CGAUGGUCGAAGGAUUGUCTT against Tnfsf4 -0.837
CGGUUCCAACCUUGAAAAATT against H1f10 -0.676
GGAUUUGAAAUAGGAAUAGTT against Sh3yl1 0.689
GGAAGUUUACCAGUCUAUCTT against Pik3c2a 1.4
GAGGGCUCUACAGUUUUUATT against Atp5g3 0.952
GGCAAAAUGAAGAAGCUGATT against Hdac6 -1.3
GGGAAAAGGUCAGUGAAGUTT against Fam219b -0.305
CCGAAUACGUGAAGACGCATT against Slc25a1 -0.967
GGAUGUUUUCCCGACAAGATT against Angptl1 -1.27
GGUGAAAGGAGCAAAUGAUTT against Fyco1 -0.332
CCUGGAUGCAGGUUAAGCUTT against Dppa5a -0.817
CCGCAAAGUGAGCAAGGUGTT against Id1 -0.63
GGAUAUUCACUUUCAUAUGTT against Gulp1 1.25
GGAAAUUUUGAACCUGACATT against Setd3 0.125
GCAAUAGUGAGCACGCCAGTT against Col18a1 0.307
GGAUGAUUGCUGACGUGGATT against Bax 0.299
GGUACAUAUGUGAUGACCGTT against Cdh4 -0.289
GGUGGGCUACGAACUAAAGTT against Prpf31 0.664
GGAAAAUGCUCACAUAGUGTT against Pak1ip1 0.442
CCAGCACGCUGAAGUCUGATT against Adam19 1.21
CGAAGAGAUCUCACUAUAATT against Trnt1 1.21
GGCGUGUUGAGACAAUCCUTT against Lkaaear1 -0.815
GCUAGAUUUCUACUGUGUCTT against Mindy1 0.527
GGUGAGAUAGGUCUAGUUGTT against Col10a1 -0.273
GCUAGAUGCUAUGAAGCGATT against Ap3b1 -0.406
GCUGAGAGUGAACCGAUGUTT against Dyrk4 1.54
GGGCAAUGGGUGAUCUAAUTT against Phactr1 0.00934
GCAUACAGCUCAACAGUCATT against Padi2 -0.51
GAUGCUCUCUGCUCUGAGATT against C030016D13Rik -0.0555
GGAUAUUCAGCACUGGGAATT against Rrm2 -0.525
CGGAGUUGGGAUUUACCAGTT against Pdia5 -0.594
GGGCAUUGUUGAGCACCUUTT against Pgap6 -1.81
GGAGGUGCGCUUCUUUAACTT against Chst5 0.24
CGUACAUCGUCGAGAUUUUTT against Rims1 0.839
GGUCUACUUCUUUUUUACGTT against Sema4d 0.467
GGGAACUGACAAAUGGAAGTT against Samsn1 -0.0777
